Shown are actives, neighbours in structure and some others; about 8.7% of the full set was active somewhere.
VACV mCherry inh: qHTS for Stage-Specific Inhibitors of Vaccinia Orthopoxvirus: mCherry Reporter Primary qHTS; Vaccinia virus mCherry reporter infection, fluorescence; Potency, µM (top dose mostly 36.5 µM), for the others: top-dose activity change, negative = inhibition, hits mostly inhibitors; 310,000 tested, 0.63% active; AID 720579, 2013; calls by dose curve; tested in A549 cells; also: nearly all actives have a fitted effect of over 35% in size
Pf growth 48h: Primary qHTS for delayed death inhibitors of the malarial parasite plastid, 48 hour incubation | Potency, µM (top dose mostly 28.7 µM), for inactives: top-dose activity change, negative = inhibition, most hits filed as inhibitors | 310,000 tested, 5.9% active | P. falciparum luciferase growth in erythrocytes, 48 h
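Here the parasites carry a stable luciferase gene and grow inside erythrocytes in Albumax-based RPMI medium with compound for one erythrocytic cycle. Activity is scored as loss of luminescent signal.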
Pf growth 96h: Primary qHTS for delayed death inhibitors of the malarial parasite plastid, 96 hour incubation; P. falciparum luciferase reporter growth, 96 h; Potency, µM (highest dose often 28.7 µM), for inactives: at the top dose activity change, negative = inhibition, hits mostly inhibitors; 320,000 tested, 6.9% active; AID 504834, 2011
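P. falciparum expressing integrated firefly luciferase grown in erythrocytes (2% hematocrit, 0.05% parasitemia final) with compounds for 96 hours at 37 C, 5% CO2. Growth inhibition read as loss of luminescence after adding luciferase detection reagent.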
VACV Venus inh: qHTS for Stage-Specific Inhibitors of Vaccinia Orthopoxvirus: Venus Reporter Primary qHTS. AID 720580, 2013. Potency, µM (top dose mostly 36.5 µM), for inactives: at the highest dose activity change, negative = inhibition, usual class: inhibitors. Vaccinia virus Venus reporter expression, fluorescence. 330,000 tested, 0.46% active; calls by dose curve; tested in A549 cells; also: nearly all actives have a fitted effect of over 30% in size
AMA1-RON2 inh: qHTS for Inhibitors of AMA1-RON; Towards Development of Antimalarial Drug Lead: Primary Screen; Plasmodium falciparum AMA1 (3D7) - RON2 peptide interaction; AlphaScreen AMA1-biotinylated RON2 peptide binding; Potency, µM (doses to about 58.2 µM), for inactives: top-dose activity change, negative = inhibition, actives largely listed as inhibitors; 360,000 tested, 0.2% active; AID 720542, 2013;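 also: 0% = vehicle wells and -100% = peptide control; nearly all actives have a fitted effect of over 45% in size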
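AMA1 (3D7) with his tag at 25 nM final met compounds first, then biotinylated RON2 peptide at 25 nM; detection used donor plus acceptor beads, 10 µg/mL apiece, read by AlphaScreen after 30 min at room temperature.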
Numbers without * were called inactive; i = inactive; ? = inconclusive; . = no result given; [ ] = another dose, or the depositor's remark. Unless noted, calls follow the shape of the dose curve; as a rule, active = well fitted curve in the direction sought with a large enough effect; inconclusive = small, poorly fitted or top-dose-only effect, or another doubt; inactive = no such curve, though single readings can be large; an effect the other way counts as inactive or inconclusive. Unless noted, % is scaled to controls: 0 for no effect and ±100 for the full control effect; potency is read from the fitted curve at half-maximal effect.

SMILES	VACV mCherry inh	Pf growth 48h	Pf growth 96h	VACV Venus inh	AMA1-RON2 inh
S=C(NCCc1ccccn1)Nc1cc(Cl)cc(Cl)c1	-14%	?	13µM*	0%	25%
CCn1cnc2c1c(=O)n(Cc1csc(-c3ccccc3)n1)c(=O)n2Cc1ccccc1	-14%	?	14%	?	0%
CCN(CC)CCOC(=O)c1ccc(NC(=O)CCCN2C(=O)/C(=C/c3cccs3)SC2=S)cc1	-16%	5.2µM*	?	-28%	?
Cc1ccc2c(c1)c1c(n2CC(O)Cn2c(C)nc3ccccc32)C(=O)CCC1 (configuration not stated)	0%	15µM*	2%	-15%	-2%
COc1ccc(C(=O)N2CCCC(c3nc(SCc4ccccn4)ncc3C)C2)cc1F (configuration not stated)	-24%	.	.	?	.
CCN(CC)C(=O)c1ccc(NS(=O)(=O)c2ccc3[nH]c(=O)[nH]c3c2)cc1	i	12µM*	8.3µM*	-14%	13%
CCOc1ccc(C2NC(=O)c3sc(=S)n(-c4ccccc4)c3N2)cc1 (configuration not stated)	-13%	4.1µM*	5.9µM*	-6%	-11%
CN(C(=O)C1CCOC1)c1nnc(-c2ccccn2)s1 (configuration not stated)	-17%	116%	13µM*	-7%	-14%
CC(NC(=O)C1CCN(c2nc3ccccc3nc2C(F)(F)F)CC1)c1ccccc1 (configuration not stated)	-4%	.	.	-10%	.
Cc1ccc(S(=O)(=O)NCC2CCC(C(=O)NCc3ccc(F)cc3)CC2)cc1 (configuration not stated)	-14%	.	.	-10%	.
O=C(OCC(=O)N(CCc1ccccc1)Cc1ccccc1)c1cc(S(=O)(=O)N2CCOCC2)ccc1F	-9%	-19%	3%	-10%	7%
COc1ccccc1N(CC(=O)NCCc1ccccc1)C(=O)CCC(=O)Nc1cc(C)ccn1	-5%	-11%	?	-13%	5%
COCCNC(=S)N1CCN(C(c2ccccc2)c2ccccc2)CC1	-23%	-17%	?	-24%	-2%
CCOc1ccc(NC(=O)c2ccco2)c([N+](=O)[O-])c1	i	200%	0.59µM*	-23%	1%
CCOc1ccccc1CNC(=O)CCc1cn(Cc2ccc(Cl)cc2)c2ccccc12	-15%	.	.	-10%	.
CCC1CN(C(=O)N2CCC(C(=O)NCc3ccccc3OC)CC2)c2ccccc2O1 (configuration not stated)	.	?	13µM*	.	-3%
Cc1ccc(-c2nnc(SCC(=O)Nc3sc(C)c(C)c3C#N)n2C)cc1	-12%	22%	-22%	-10%	3%
O=C(NC(C(=O)c1ccccc1)N1CCOCC1)c1ccccc1 (configuration not stated)	-23%	66%	10µM*	-16%	20%
CC1CCc2nn(CC(=O)NCc3ccc(F)cc3)cc2C1 (configuration not stated)	-11%	-2%	9.3µM*	5%	0%
COc1ccc(-n2nnnc2C2CCN(S(=O)(=O)c3ccc(NC(C)=O)cc3)CC2)cc1	-18%	.	.	-26%	.
COc1cc(NC(=S)Nc2ccc(Br)cc2Cl)c(OC)cc1Cl	-4%	?	?	-15%	-2%
Cc1ccc(-c2nnc(SCC(=O)NC(C)(C)C)nc2-c2ccc(C)cc2)cc1	-11%	.	.	1%	.
Cc1cccc(NC2=Nc3ccccc3N3C2=Nc2c(c(C)nn2-c2ccccc2)C3c2ccc(O)c(O)c2)c1 (configuration not stated)	.	?	12µM*	?	?
COc1ccc(OCCNc2cc(N3CCCCC3)ccc2[N+](=O)[O-])cc1	?	?	?	-30%	?
CCC1CSC(Nc2ccc(C(=O)/C=C/c3ccc(Br)cc3)cc2)=N1 (configuration not stated)	-18%	?	?	-24%	5%
COc1ccc(CNC(=O)c2onc(C)c2Cl)cc1	-7%	-3%	13µM*	-6%	0%
Cc1cccc(OCCn2c(CCCO)nc3ccccc32)c1	-19%	15µM*	?	-13%	-2%
COC(=O)Cn1cc(C(=O)c2ccccc2F)c2ccccc21	-14%	7%	1.7µM*	-9%	-2%
COc1ccc([C@]23Cc4ccccc4C(O2)C2=C(O3)C(=O)c3ccccc3C2=O)cc1	.	1.5µM*	45%[5.75 µM]	.	.
COc1ccccc1C1CN(c2ccccc2)N=C1c1cccs1 (configuration not stated)	-23%	.	-101%	-5%	157%
